# Fewer than 10 of roughly 69,000 compounds were called active. About 100% were inconclusive and are not listed. The rule behind the calls is not given here. Some of the results follow.
# Target: UDP-N-acetylglucosamine--peptide N-acetylglucosaminyltransferase 110 kDa subunit (Homo sapiens) (UniProt O15294)
# Assay: O-Glc NAc Transferase (sOGT)
# Details: sOGT fluorescence polarization UDP-GlcNAc probe displacement
# From the text: NIH Molecular Libraries Screening Centers Network [MLSCN]
# NIH Chemical Genomics Center [NCGC]
# Suzanne Walker [Harvard Medical School]
# OGT is the sole enzyme that mediates the attachment of O-GlcNAc groups to serine and threonine residues in the nucleus and cytoplasm of eukaryotic cells, and no specific inhibitors are known. This type of glycosylation is involved in signal transduction and plays a key role in many essential cellular processes. High O-GlcNAc levels have been correlated to insulin resistance and type 2 diabetes. In addition to elucidating the role of O-GlcNAc in cellular processes, inhibitors of OGT might be useful in studying and perhaps treating type 2 diabetes. Since HTS-amenable direct assay for OGT activity is currently unavailable, a simpler substrate-displacement screen was performed. The signal measured is based on the change in fluorescence polarization of a fluorescein-labeled UDP-GlcNAc upon displacement from its complex with OGT. Recombinant truncated version of the enzyme, sOGT, as well as labeled probe, were made available by Suzanne Walker and Benjamin Gross, Harvard Medical School. […]
# Three uL of reagents were dispensed to 1536-well Greiner black plates. […] The plates were incubated for 15 min at room temperature, and then read on ViewLux (Perkin-Elmer) High-throughput CCD imager using fluorescein polarization filter set and 45 seconds exposure time. […]
# Sequence of UDP-N-acetylglucosamine--peptide N-acetylglucosaminyltransferase 110 kDa subunit (Homo sapiens) (O15294 whole entry, looked up): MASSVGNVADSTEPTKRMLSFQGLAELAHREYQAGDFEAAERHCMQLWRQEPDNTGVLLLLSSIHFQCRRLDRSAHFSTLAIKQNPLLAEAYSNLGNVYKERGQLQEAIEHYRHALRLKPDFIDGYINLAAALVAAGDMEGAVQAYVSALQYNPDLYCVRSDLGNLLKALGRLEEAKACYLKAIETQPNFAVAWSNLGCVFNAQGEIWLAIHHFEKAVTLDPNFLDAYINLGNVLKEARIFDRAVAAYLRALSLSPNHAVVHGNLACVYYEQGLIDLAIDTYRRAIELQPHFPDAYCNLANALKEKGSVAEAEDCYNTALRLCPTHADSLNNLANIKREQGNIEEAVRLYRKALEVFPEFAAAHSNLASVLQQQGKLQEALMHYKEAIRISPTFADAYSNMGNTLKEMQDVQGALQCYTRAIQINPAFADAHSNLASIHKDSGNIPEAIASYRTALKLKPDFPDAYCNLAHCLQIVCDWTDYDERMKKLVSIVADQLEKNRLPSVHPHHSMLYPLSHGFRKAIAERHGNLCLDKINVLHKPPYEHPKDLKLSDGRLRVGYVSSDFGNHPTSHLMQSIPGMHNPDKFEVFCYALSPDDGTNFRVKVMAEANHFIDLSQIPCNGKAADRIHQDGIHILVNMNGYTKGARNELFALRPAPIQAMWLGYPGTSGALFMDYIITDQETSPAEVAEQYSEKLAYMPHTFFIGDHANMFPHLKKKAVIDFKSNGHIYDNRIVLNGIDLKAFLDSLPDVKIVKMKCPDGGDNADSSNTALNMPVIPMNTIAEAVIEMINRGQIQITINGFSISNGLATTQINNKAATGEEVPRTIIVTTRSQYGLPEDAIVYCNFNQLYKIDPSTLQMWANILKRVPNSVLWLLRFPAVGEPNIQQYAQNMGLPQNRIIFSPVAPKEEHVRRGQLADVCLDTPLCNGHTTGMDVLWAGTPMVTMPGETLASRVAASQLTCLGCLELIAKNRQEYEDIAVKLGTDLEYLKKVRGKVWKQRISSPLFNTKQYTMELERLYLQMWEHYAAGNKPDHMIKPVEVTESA
row,Compound,Potency
1,O=C1CCCN1CC#CCN1CCCC1,29.9 µM (active)
